Experiment [1] in a line: Confirmatory screen GU Rhodamine qHTS for Zika virus inhibitors qHTS (AID 1347157). Also: nearly all actives have a fitted effect of over 70% in size. Also: potency is read from the fitted curve at half-maximal effect. The gist of the method:
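Unlinked NS2B/NS3, 25 nM; Rhod110 peptide, 1.5 microM; compounds, up to 114 microM. Reaction run 15 min at RT in 10 mM Tris-HCl pH 8.0, 0.01% Tween 20; kinetic fluorescence change fitted with a 4-parameter Hill model.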
(qHTS replaces the single test concentration by a dilution series.)

Experiment [2] is described as follows: ZIKV-mCherry secondary qHTS for Zika virus inhibitors (AID 1347158). Also: potency is read from the fitted curve at half-maximal effect. The gist of the method: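 Vero cells, 5,000/well, plated overnight at 37 °C, then compound added and infected with recombinant ZIKV-mCherry at MOI 1 for 48-72 h. PFA-fixed, Hoechst nuclear stain, high-content imaging; cells with mCherry intensity above 450 RFU scored infected, reported as percent infection.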

For experiment [3], the system named is Zika virus NS2B-NS3 protease (unlinked complex). The experiment in a line: Primary screen GU Rhodamine qHTS for Zika virus inhibitors: Unlinked NS2B-NS3 protease assay (AID 1347159). Also: nearly all actives have a fitted effect of over 60% in size. Also: potency is read from the fitted curve at half-maximal effect. The gist of the method: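 Percent inhibition derives from the 15-min fluorescence change (ex 480, em 540 nm), normalized to no-enzyme and no-inhibitor wells. Reactions contained 25 nM NS2B-NS3 complex and 1.5 microM substrate in 10 mM Tris-HCl pH 8.0.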

Experiment [4] relates to Zika virus NS2B-NS3 protease (linked construct). The experiment in a line: Primary screen NINDS Rhodamine qHTS for Zika virus inhibitors (AID 1347160). Also: nearly all actives have a fitted effect of over 55% in size. Also: potency is read from the fitted curve at half-maximal effect. The gist of the method: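 In 10 mM Tris-HCl pH 8.0 containing 0.01% Tween 20, linked NS2B-NS3 protease (25 nM final) is exposed to test compounds for 15 min. Cleavage of 1.5 microM Rhodamine110 substrate is tracked by fluorescence over 15 min.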

Experiment [5] in a line: Confirmatory screen NINDS Rhodamine qHTS for Zika virus inhibitors (AID 1347161). Also: nearly all actives have a fitted effect of over 60% in size. Also: potency is read from the fitted curve at half-maximal effect. The gist of the method: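 qHTS dose-response: 25 nM linked protease, pH 8.0 Tris/Tween buffer, cpd titration, 15 min RT preinc, 1.5 microM Rhod110 peptide, 15 min reaction (~15% conversion), Ex480/Em540; 4-parameter Hill fit.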
A short description of experiment [6]: Vero cells viability qHTS for Zika virus inhibitors (AID 1347167). The gist of the method: (§1)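 Counter-screen for cytotoxicity of hits from NS2B-NS3 protease qHTS. Overnight-attached cells (2.5 x 10^5 cells/mL, DMEM/4% FBS) were dosed in titration, incubated 24 to 48 hours, then assayed by CellTiter Glo.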
The nature of experiment [7]: HepG2 cells viability qHTS for Zika virus inhibitors (AID 1347168). The essentials: as §1
Experiment [8] in a line: Tertiary RLuc qRT-PCR qHTS assay for Zika virus inhibitors (AID 1347169). Also: nearly all actives have a fitted effect of over 55% in size. Also: potency is read from the fitted curve at half-maximal effect. The essentials:
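Luminescence read-out: live-cell Renilla luciferase substrate applied to infected Vero cells, signal measured after 1-1.5 hrs. Cells had received compound before ZIKV-RLuc (Cambodian strain, MOI 1-2) infection and were incubated 48-72 hrs at 37 degrees C.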
(In qPCR the cycle at which signal appears reflects the starting amount.)

Experiment [9] concerns Zika virus NS2B-NS3 protease (unlinked complex). The experiment in a line: Confirmatory screen GU AMC qHTS for Zika virus inhibitors (AID 1347153). Also: nearly all actives have a fitted effect of over 70% in size. The gist of the method:
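Compounds were preincubated 15 min at room temperature with 25 nM noncovalent NS2B-NS3 protease at pH 8.0; AMC substrate added at 10 microM and 15-min fluorescence gain (340/450 nm) converted to percent inhibition, fitted 4-parameter.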

For experiment [10], the system named is Zika virus NS2B-NS3 protease (linked). The experiment in a line: 384 well plate NINDS AMC confirmatory qHTS for Zika virus inhibitors (AID 1347163). Also: nearly all actives have a fitted effect of over 50% in size. Also: potency is read from the fitted curve at half-maximal effect. The gist of the method: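 Linked protease 5/30/60 nM final; cpds up to 1 mM final, ~15 min preinc. Substrate Ac-VKTGKR-AMC 30 microM final. RT, dark, 25 min; FI ex 355/em 460; normalized to no-enzyme/no-inhibitor ctrls.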

For experiment [11], the system named is Zika virus NS2B-NS3 protease (linked construct). The experiment in a line: 384 well plate NINDS Rhodamine confirmatory qHTS for Zika virus inhibitors (AID 1347164).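 Also: fluorescence from protease cleavage of Ac-LKRR-rhodamine 110 substrate; nearly all actives have a fitted effect of over 65% in size.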 Also: potency is read from the fitted curve at half-maximal effect. The essentials:
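Fluorescence read at ex 485 nm/em 538 nm, 25 min after adding 10 microM Ac-LKRR-Rd substrate at room temperature in the dark; signal normalized to no-enzyme and no-inhibitor controls. Enzyme final 5, 30 or 60 nM; compounds, ~15 min preincubation.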

Experiment [12] has the same test system. In words: Confirmatory screen NINDS AMC qHTS for Zika virus inhibitors (AID 1347152). Also: potency is read from the fitted curve at half-maximal effect; nearly all actives have a fitted effect of over 70% in size. The gist of the method:
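Linked NS2B-NS3 1 nM, Tris pH 8.0/0.01% Tween 20; cpd 15 min RT dark; + Nle-KRR-AMC 10 µM (Km 18.3 µM); read 0 and 15 min, 340/450 nm; %inh vs controls, 4-param Hill.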

Results filed as inconclusive are left out. The source made the active and inactive calls. Calls follow the shape of the dose curve; as a rule, active = well fitted curve in the direction sought with a large enough effect; inconclusive = small, poorly fitted or top-dose-only effect, or another doubt; inactive = no such curve, though single readings can be large; an effect the other way counts as inactive or inconclusive. *1 amine or outer side, *2 acyl side, *3 side chain or, on linkers, in order; H or OH if unused. Where a SMILES comes first, the peptide text is derived from it. Bridges are numbered along the chain shown (N, C = ends). [ ]: non-standard residue; d: D form. The star is where a group is joined. ξ: configuration not given here. ξhTyr(3S-OH,4S-OH,3'-OSO3H) = NC(C(=O)O)[C@H](O)[C@@H](O)c1ccc(O)c(OS(=O)(=O)O)c1; Orn(4R-OH,5R-OH) = O=C([C@H](C[C@@H](O)[C@@H](O)N[*:3])N[*:1])[*:2]; X2 = CCCCCOc1ccc(-c2cc(-c3ccc(C(=O)*)cc3)no2)cc1; X3 = C[C@H]1CN([*:1])C(C(=O)[*:2])[C@H]1O; ξGln(3R-OH) = NC(=O)C[C@@H](O)C(N)C(=O)O; ξPro(4R-OH) = O=C(O)C1C[C@@H](O)CN1; ξThr(3R) = C[C@@H](O)C(N)C(=O)O

This note sets out measurements from PubChem BioAssay (NCATS).

`COc1cccc(CNc2ccc(S(=O)(=O)Nc3nc4ccccc4s3)cc2)c1O`: the Potency in experiment [1] was 3.93 µM (active); in experiment [3], 3.55 µM (active); in experiment [4], 6.31 µM (active); in experiment [5] it was 3.93 µM (active); in experiment [8], 0.186 µM (active). The Potency entry in [2] was “inactive”. The molecule was classed as inactive in experiment [6] and in experiment [7].
For `Cc1ccccc1NC(=O)Nc1ccc(CN2C(=O)N([C@@H](CC(C)C)C(=O)N[C@@H](CC(=O)O)c3ccccc3)C(=O)C2(C)C)cc1`, the Potency entry in experiment [9], in experiment [2], in experiment [11] and in [8] was “inactive” throughout. Moreover, the Potency is 35 µM (active) in experiment [1]; 31.6 µM (active) in [3]; 7.08 µM (active) in experiment [4]; 27.8 µM (active) in experiment [5]; 10 µM (active) in experiment [10]. In addition, the outcome in experiment [6] and in experiment [7] was inactive.
Consider `CCc1nnc(NS(=O)(=O)c2ccc(NC(=S)NC(=O)/C=C/c3ccc(F)cc3)cc2)s1`, for which the Potency in experiment [12] is 19.7 µM (active); in experiment [1] it was 2.78 µM (active); in [3] it was 3.16 µM (active); in experiment [4], 3.16 µM (active); in experiment [5], 2.78 µM (active); in experiment [8], 23.4 µM (active). In addition, the call in [6] and in experiment [7] was inactive.
With `COc1cc(/C=C/c2ccccc2)c(C(=O)O)c(O)c1CC=C(C)C`, the Potency in experiment [12] was 34.3 µM (active); in experiment [9], 34.3 µM (active); in [1], 3.06 µM (active); in experiment [3] it was 4.47 µM (active); in [4], 10 µM (active); in experiment [5] it was 4.85 µM (active). In addition, the molecule was called inactive in experiment [6] and in [7].
As to `COc1cc(Nc2nc3ccccc3nc2NS(=O)(=O)c2cccc(NC(=O)c3ccc(C)c(OC)c3)c2)cc(OC)c1`, the Potency in experiment [12] was 13.9 µM (active); in experiment [1] it was 1.39 µM (active); in experiment [3] it was 3.55 µM (active); in experiment [4], 7.94 µM (active); in [5], 1.97 µM (active). Also, the Potency entry in [10] and in experiment [11] was “inactive” in each case. The molecule was classed as inactive in [6] and in experiment [7].
With `CC(=O)OC12CC(C)C(OC(=O)c3ccccc3)C1/C=C(/C)C(OC(=O)c1ccccc1)CC(=O)C(C)(C)/C=C/C(C)C2=O` (stereo unspecified), the Potency in experiment [1] is 4.64 µM (active); in [3], 6.31 µM (active); in experiment [4] it was 7.08 µM (active); in [5] it was 3.68 µM (active); in experiment [11], 35.5 µM (active); in [8] it was 2.76 µM (active). The molecule was classed as inactive in [6] and in experiment [7].
As for `CCC(C)/C=C(C)/C=C/C1=CC2=CC(=O)C(C)(O)C(OC(C)=O)C2CO1` (stereo unspecified), the Potency in [1] is 30.6 µM (active); in experiment [3], 14.1 µM (active); in experiment [5] it was 34.3 µM (active). Moreover, the Potency result in experiment [4] and in experiment [8] was “inactive” each time.
On to `COc1cc(Nc2ccc([N+](=O)[O-])cc2C(=O)O)cc2ccccc12`, for which the Potency in experiment [12] is 15.6 µM (active); in experiment [1] it was 1.97 µM (active); in experiment [3], 2.24 µM (active); in experiment [4], 2.82 µM (active); in experiment [5], 2.21 µM (active); in experiment [10], 2.82 µM (active). In addition, in experiment [11], the Potency is 1.41 µM (active). Moreover, the call in [6] and in experiment [7] was inactive.
As for `O=C1NC(=O)/C(=C/c2cccc(C(F)(F)F)c2)S1`, the Potency was 17.5 µM (active) in experiment [12]; 4.41 µM (active) in experiment [1]; 2.51 µM (active) in [3]; 3.55 µM (active) in experiment [4]; 3.93 µM (active) in [5]; 100 µM (active) in experiment [10]. The values for the Potency in experiment [11] and in experiment [8] were 20 µM (active) and 18.6 µM (active), respectively. The call in [7] was inactive.
As for `COc1cc2c(c(O)c1OC/C=C(\C)CC/C=C(/C)CCC=C(C)C)CN(C(CCC(=O)O)C(=O)O)C2=O` (stereo unspecified), the Potency is 27.1 µM (active) in experiment [12]; 34.1 µM (active) in [9]; 3.41 µM (active) in [1]; 6.31 µM (active) in [2]; 2 µM (active) in [3]; 7.94 µM (active) in experiment [4]. In addition, the figures for the Potency in experiment [5] and in [10] were 2.71 µM (active) and 8.91 µM (active), respectively. Besides, the Potency result in experiment [11] was “inactive”. The molecule was called inactive in [6] and in experiment [7].
Take `Cc1cc(C)c2nc(-c3ccccn3)cc(C(=O)Nc3ccc(S(=O)(=O)Nc4onc(C)c4C)cc3)c2c1`: the Potency was 22.1 µM (active) in experiment [12]; 2.78 µM (active) in experiment [1]; 2 µM (active) in [3]; 2.24 µM (active) in experiment [4]; 3.12 µM (active) in [5]; 5.01 µM (active) in [10]. In [11], the Potency is 3.98 µM (active). Further, the Potency result in experiment [2] was “inactive”. In addition, the result in experiment [6] and in [7] was inactive.
In the case of `CCCCCOc1ccc(-c2cc(-c3ccc(C(=O)N[C@H]4C[C@@H](O)[C@@H](O)NC(=O)C5[C@@H](O)[C@@H](C)CN5C(=O)C([C@H](O)CC(N)=O)NC(=O)C([C@H](O)[C@@H](O)c5ccc(O)c(OS(=O)(=O)O)c5)NC(=O)C5C[C@@H](O)CN5C(=O)C([C@@H](C)O)NC4=O)cc3)no2)cc1` (stereo partly drawn) (X2-[Orn(4R-OH,5R-OH)][ξThr(3R)][ξPro(4R-OH)][ξhTyr(3S-OH,4S-OH,3'-OSO3H)][ξGln(3R-OH)][X3]; lactam 1-C), the Potency in [12] is 21.5 µM (active); in experiment [9], 21.5 µM (active); in experiment [1], 4.82 µM (active); in experiment [3], 2.24 µM (active); in experiment [4], 4.47 µM (active); in experiment [5], 4.29 µM (active). Further, the molecule was classed as inactive in experiment [6] and in experiment [7].
Regarding `C=C1C2CCC3C(CCC4[C@@]3(C)CCC[C@@]4(C)C(=O)O)(C2)[C@@H]1OC(=O)/C(C)=C\C` (stereo partly specified), the Potency is 21.5 µM (active) in [12]; 6.81 µM (active) in [1]; 6.31 µM (active) in [3]; 10 µM (active) in experiment [4]; 6.07 µM (active) in [5]; 39.8 µM (active) in experiment [10]. Moreover, in experiment [11], the Potency is 8.91 µM (active). Also, the molecule was classed as inactive in experiment [6] and in [7]. The Potency result in experiment [8] is “inactive”.
As for `Cc1ccccc1-n1nc(-c2c(-c3ccc(F)cc3)nn3c2NC[C@@H](CO)C3)ccc1=O`, the Potency result in experiment [1], in experiment [3] and in experiment [5] was “inactive” each time.
`O=C(O)CC1CCC(c2ccc(-c3ccc(Nc4ccc(C(F)(F)F)nc4)cn3)cc2)CC1` (stereo unspecified): the Potency in [9] was 44.1 µM (active); in [1], 4.41 µM (active); in experiment [3], 6.31 µM (active); in experiment [4], 10 µM (active); in [5] it was 4.41 µM (active); in [8], 16.5 µM (active). Moreover, in experiment [11], the Potency result is “inactive”. In addition, the result in [6] and in experiment [7] was inactive.
